Screening results as filed in PubChem.
Shown are actives, neighbours in structure and some others; about 2.5% of the full set was active somewhere.
NFkB binder = binders of human NF-kappa-B p105. P19838. Small molecule microarray, anti-His fluorescence binding. calls only. actives 1.3% (n = 17,000);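 active = spot fluorescence over background significantly raised, with a chance value under 7% in all four replicate spots of the compound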;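 also: probe protein is his-tagged human p50 processed subunit at 1 µg/ml; raw spot fluorescence signals with no normalization applied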
c-Myc SMM = c-Myc (human) binding; actives 1.5% (n = 17,000); small molecule microarray, His-c-Myc binding, anti-His fluorescence; calls only;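 active = spot fluorescence over background with P-value below 7% in all four replicate spots, showing protein binding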;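 also: score is binary with 100 for all four spots passing and 0 otherwise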
p53 mut binder = binders of human mutant p53. small molecule microarray binding, anti-GST fluorescence. calls only. actives 0.4% (n = 17,000). AID 624136;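 active = compounds whose four printed spots each glow above background more than chance allows, each with a p-value under 7%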
STAT3 binder = STAT3 (human) binding; P40763; Small molecule microarray, His-STAT3 binding, anti-His fluorescence; calls only; actives 0.2% (n = 17,000); AID 624138;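 active = compounds whose four printed spots each show fluorescence over background unusually high for their array block, chance value under 7%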
Target sequence (P40763 whole entry, looked up): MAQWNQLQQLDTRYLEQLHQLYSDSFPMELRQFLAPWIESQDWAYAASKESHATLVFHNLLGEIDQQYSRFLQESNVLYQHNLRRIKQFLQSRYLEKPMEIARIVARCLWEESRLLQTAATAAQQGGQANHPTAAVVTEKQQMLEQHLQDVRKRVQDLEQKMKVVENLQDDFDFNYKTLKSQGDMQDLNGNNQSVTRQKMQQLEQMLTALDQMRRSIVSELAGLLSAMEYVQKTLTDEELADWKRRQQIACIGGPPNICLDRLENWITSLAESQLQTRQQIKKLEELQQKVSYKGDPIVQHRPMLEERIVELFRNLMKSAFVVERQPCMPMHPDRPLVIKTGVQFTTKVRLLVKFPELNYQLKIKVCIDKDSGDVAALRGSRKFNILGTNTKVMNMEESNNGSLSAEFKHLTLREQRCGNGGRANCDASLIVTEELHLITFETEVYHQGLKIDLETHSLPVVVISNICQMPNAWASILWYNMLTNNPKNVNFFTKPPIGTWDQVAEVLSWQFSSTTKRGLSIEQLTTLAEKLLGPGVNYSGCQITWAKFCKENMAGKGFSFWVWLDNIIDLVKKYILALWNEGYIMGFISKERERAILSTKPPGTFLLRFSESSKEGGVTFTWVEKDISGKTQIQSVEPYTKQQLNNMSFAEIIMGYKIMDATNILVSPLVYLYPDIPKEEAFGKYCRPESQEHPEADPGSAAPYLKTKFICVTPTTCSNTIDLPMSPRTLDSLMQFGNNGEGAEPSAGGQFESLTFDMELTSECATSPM
Active calls of the source: *; i = inactive; + = active, no number.

SMILES	NFkB binder	c-Myc SMM	p53 mut binder	STAT3 binder
NC(=O)CSc1nc2ccccc2n1CC(=O)N1CCCCC1	i	i	i	i
C[C@@H]1CN([C@@H](C)CO)C(=O)c2cccc(NC(=O)NC3CCCCC3)c2O[C@@H]1CN(C)C(=O)Nc1ccc(C(F)(F)F)cc1	+	+	i	i
C/C=C(\C)C(=O)O[C@H]1[C@H](OC(C)=O)[C@@]2(CO)C(CC1(C)C)C1=CCC3[C@@]4(C)CC[C@H](O[C@@H]5O[C@H](C(=O)O)[C@@H](O)[C@H](O[C@@H]6O[C@H](CO)[C@H](O)[C@H](O)[C@H]6O[C@@H]6O[C@@H](C)[C@H](O)[C@@H](O)[C@H]6O)[C@H]5O[C@@H]5O[C@H](CO)[C@@H](O)[C@H](O)[C@H]5O)C(C)(C)C4CC[C@@]3(C)[C@]1(C)C[C@H]2O (some centres not stated)	+	i	i	i
N#Cc1ccc(-c2cccs2)nc1SCC(=O)Nc1sc2c(c1C#N)CCCC2	i	+	i	i
C[C@@H]1CN([C@@H](C)CO)C(=O)Cc2cc(N(C)C)ccc2O[C@H]1CN(C)S(=O)(=O)c1cccs1	i	+	i	i
CCCC(NS(=O)(=O)c1ccc(C)cc1)C(=O)O (configuration not stated)	i	+	i	i
O=C(Nc1sc2c(c1C(=O)NCc1ccco1)CCC2)c1sc2ccccc2c1Cl	i	+	i	i
C[C@H]1CN([C@@H](C)CO)C(=O)c2cccc(NC(=O)Nc3ccc(C(F)(F)F)cc3)c2O[C@@H]1CN(C)C(=O)NC1CCCCC1	i	i	i	+
C[C@H](CCC(=O)O)[C@H]1CCC2[C@@H]3CC[C@@H]4C[C@H](O)CC[C@]4(C)C3C=C[C@@]21C (some centres not stated)	+	i	i	i
COC(=O)c1cn(CC(=O)N2CCN(C)CC2)nn1	i	i	i	i
C[C@@H]1CN([C@@H](C)CO)C(=O)c2cccc(NC(=O)c3cnccn3)c2O[C@H]1CN(C)C(=O)Nc1ccccc1	+	+	i	i
Cc1cccc(OCC(=O)Nc2ccccc2C(=O)NC(C)(C)C)c1	i	i	i	i
COC(=O)C(CC#Cc1ccc2c(c1)[C@]1(C(=O)N2)[C@H](C(=O)N2CCc3cc(OC)c(OC)cc3C2)[C@H]2C(=O)O[C@H](c3ccccc3)[C@H](c3ccccc3)N2[C@@H]1c1ccc(OCCO)cc1)C(=O)OC	i	i	i	i
C[C@H]1CCCCO[C@H](CN(C)C(=O)CCC(F)(F)F)[C@@H](C)CN([C@@H](C)CO)C(=O)c2cc(NC(=O)CCC(F)(F)F)ccc2O1	i	i	i	i
C[C@@H]1CCCCO[C@@H](CN(C)Cc2ccccc2)[C@H](C)CN([C@@H](C)CO)C(=O)c2cc(NC(=O)CCCN(C)C)ccc2O1	i	i	i	i
COc1ccc(NCC(O)Cn2ccc3ccccc32)cc1 (configuration not stated)	i	i	i	i
CN(CC(=O)Nc1ccccc1[N+](=O)[O-])S(=O)(=O)c1ccccc1	i	i	i	i
NCCCN(Cc1ccco1)C1CCCC1	i	+	i	i
C[C@@H]1CN([C@H](C)CO)C(=O)c2cc(NC(=O)c3ccncc3)ccc2O[C@@H](C)CCCCO[C@@H]1CN(C)C(=O)Nc1cccc2ccccc12	i	i	i	+
OC(COc1ccccc1Cl)Cn1nnc2ccccc21 (configuration not stated)	i	i	i	i
COC(=O)c1ccccc1NC(=O)CSc1nc(-c2ccccc2)cc(=O)[nH]1	i	i	i	i
OC1[C@H](O)CO[C@@H](OC[C@H]2O[C@@H](OC/C=C/c3ccccc3)[C@H](O)[C@@H](O)[C@@H]2O)[C@H]1O (some centres not stated)	i	i	i	i
CCCN(C)C[C@@H]1OCCCC[C@@H](C)Oc2ccc(NC(=O)Nc3ccc(F)cc3)cc2C(=O)N([C@H](C)CO)C[C@H]1C	+	i	i	i
COc1ccc(NC(=O)N(C)C[C@@H]2Oc3ncc(-c4cccc(C(F)(F)F)c4)cc3C(=O)N([C@H](C)CO)C[C@@H]2C)cc1	i	i	i	i
N#Cc1c(C(F)(F)F)cc(-c2ccc(Br)cc2)nc1SCCC(=O)O	+	+	i	i
SMILES	NFkB binder	c-Myc SMM	p53 mut binder	STAT3 binder
COc1ccc(-n2c(SCc3nc4ccccc4s3)nnc2-c2cccnc2)cc1	i	i	i	i
C=CCOC(=O)C1=C[C@H](c2coc3ccccc3c2=O)C[C@H](OCc2ccc(CO)cc2)O1	i	+	i	i
Cc1cccnc1NC(=S)NC(=O)c1cncc(Br)c1	i	+	i	i
Cc1cc(S(=O)(=O)NCC(=O)O)ccc1F	i	+	i	i
Cc1cc2nc3c(=O)[nH]c(=O)nc-3n(C)c2cc1C=O	i	+	i	i
COc1ccc(NC(=O)CSc2nc(C)c3c(n2)CCCC3)c([N+](=O)[O-])c1	i	i	i	i
CC1OC(OC2C(CO)OC(OC(=O)[C@]34CCC(C)(C)CC3C3=CCC5[C@@]6(C)CC[C@H](OC7OC(C)C(OC8OCC(O)(COC9OCC(O)C(OC%10OCC(OC%11OCC(O)(CO)C%11O)C(O)C%10O)C9O)C8O)C(O)C7O)C(C)(C)C6CC[C@@]5(C)[C@]3(C)CC4)C(O)C2O)C(O)C(O)C1O (some centres not stated)	+	+	i	i
CCN1CCN(c2c(Cl)cccc2NC(=O)c2ccc(-c3ccccc3[N+](=O)[O-])o2)CC1	i	i	i	i
COC(=O)c1cn(CC(=O)Nc2ccon2)nn1	i	i	i	i
Cc1cccc(N(CC(=O)NC(C)(C)C)S(=O)(=O)c2ccc(Cl)cc2)c1	i	i	i	i
c1ccc(Cn2ccnc2SCc2nnc(-c3ccccc3)o2)cc1	i	+	+	i
COc1cc2c(cc1OC)CN(C(=O)[C@@H]1[C@H]3C(=O)O[C@H](c4ccccc4)[C@H](c4ccccc4)N3[C@H](c3ccc(OCCO)cc3)[C@@]13C(=O)Nc1ccccc13)CC2	i	i	i	i
CCCN(C)C[C@H]1OCCCC[C@@H](C)Oc2ccc(NS(=O)(=O)c3ccc(OC)cc3)cc2C(=O)N([C@@H](C)CO)C[C@H]1C	i	+	+	i
Cc1nn(CCCC(=O)O)c(C)c1[N+](=O)[O-]	i	+	i	i
